# Compounds with a hit are over-represented: about 2.4% of the library has one in this group of screens.
# D2 ag-1 – agonists of human D2 dopamine receptor (beta-arrestin). hit rate 0.084% among 360,000. activation, % (no concentration beside the values). DiscoveRx PathHunter D2 beta-arrestin, luminescence, 90 min; 100% = 57 uM dopamine signal; in the data active = activation above about 40%; inconclusive = between about 15% and that limit
#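 DiscoveRx PathHunter D2 beta-arrestin cells (2,100/well) attached overnight, then compound-stimulated 90 min at 37 C in HBSS/10 mM HEPES/0.1% Tween-20 buffer; beta-galactosidase complementation read by luminescence after 1 h at ambient temperature. Dopamine 57 uM final (EC100) as control.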
# D2 ag-2 – D2 dopamine receptor (human) agonism; AID 485358; hit rate 0.53% among 340,000; P14416; activation, % at 2 µM; HEK293 T-REx D2 cells, calcium flux agonist mode;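 active = activation over 3 SD above normal in the single-dose calcium agonist read, cut at about 30% in these data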; note: 0% is about no effect
#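 Agonism scored from kinetic calcium signal (1 read/sec, 180 s) following compound pin transfer, after a 10 s baseline. Cells: HEK293 Trex line expressing inducible D2 receptor coupled to calcium, dye-loaded after overnight culture at 30 C.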
# D2 PAM-1 – positively modulates the human D2 dopamine receptor allosterically; hit rate 0.34% among 340,000; HEK293 T-REx D2, calcium flux, EC20 dopamine potentiation; potentiation, % at 10 µM; P14416;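 active = potentiation over 3 SD above the plate norm, cut at about 30% in these data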; note: 0% is about no effect
#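 Primary screen. Calcium kinetics in induced HEK293 T-REx D2 cells: compound pre-addition 180 s, EC20 dopamine, 180 s more.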
# D2 antagonist – D2 dopamine receptor (human) antagonism; P14416; HEK293 TREx D2 cells, calcium flux, dopamine EC80; inhibition, % at 10 µM; hit rate 2% among 340,000; AID 485344; in the data active = inhibition above about 30%; inactive = below that, where a call was filed; note: 0% is about no effect
#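 Measurement of antagonist activity uses fluorescent calcium dye in inducible HEK293 T-REx D2 cells: 10 s baseline, compound addition with 180 s read, EC80 dopamine addition with a further 180 s read.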
# D2 PAM-2 – human D2 receptor positive allosteric modulation; hit rate 0.23% among 360,000; DiscoveRx D2 beta-arrestin cells, luminescence, 90 min; 100% = 57 uM dopamine signal; AID 624464; potentiation, % (test concentration not listed); in the data active = potentiation above about 50%; inconclusive = mostly about 30% to 49%
#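 PathHunter beta-arrestin assay in DiscoveRx D2 cells. Compounds were added with an EC20 of dopamine (50 nM final) for 90 min at 37 deg C. Luminescence was read 1 h after detection reagent, with 57 uM dopamine as the EC100 control.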
# D3 ag – D3 receptor agonism confirmed, beta-arrestin readout. shares compounds with D2 ag-2. DiscoveRx D3 beta-arrestin cells, luminescence, 90 min. Potency, µM (highest dose often 76.9 µM), without a hit: at the top dose activation, hits mostly activators. hit rate 4% among 2,300;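 note: potency is the fitted concentration of half-maximal effect; 100% = dopamine control response; nearly all actives have a fitted effect of over 70% in size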
# Target sequence (P35462 whole entry, looked up): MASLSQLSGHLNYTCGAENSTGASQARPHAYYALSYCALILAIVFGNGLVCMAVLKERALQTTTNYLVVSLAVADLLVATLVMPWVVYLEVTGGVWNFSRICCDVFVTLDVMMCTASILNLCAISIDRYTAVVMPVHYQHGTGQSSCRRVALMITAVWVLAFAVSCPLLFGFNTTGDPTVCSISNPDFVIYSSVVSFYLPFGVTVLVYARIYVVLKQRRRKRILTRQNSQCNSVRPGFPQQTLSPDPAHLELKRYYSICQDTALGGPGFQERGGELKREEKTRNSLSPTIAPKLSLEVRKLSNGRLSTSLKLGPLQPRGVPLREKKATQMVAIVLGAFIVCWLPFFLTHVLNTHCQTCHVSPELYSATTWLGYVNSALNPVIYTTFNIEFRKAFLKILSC
# D2 ag-3 – D2 receptor agonism, beta-arrestin counterscreen | DiscoveRx PathHunter D2 beta-arrestin, luminescence, 90 min; response scale: percent relative to full dopamine signal | Potency, µM (titrated, usually from 76.9 µM), for inactives: at the top dose activation, usual class: activators | AID 720507 | hit rate 5.9% among 2,300 | shares compounds with D2 ag-2; note: potency is the fitted concentration of half-maximal effect; % of control where 0% means no effect; nearly all actives have a fitted effect of over 70% in size
# An asterisk follows results filed as active; ? = inconclusive; · = no result shown. Unless noted, calls come from the whole dose curve; as a rule, active = well fitted activation curve with a large enough effect; inconclusive = small, poorly fitted or top-dose-only effect; inactive = flat fitted curve, though single readings scatter.
SMILES,D2 ag-1,D2 ag-2,D2 PAM-1,D2 antagonist,D2 PAM-2,D3 ag,D2 ag-3
COc1ccccc1CNC(=O)c1cnc(N(C)C)nc1,·,1,-7,·,·,·,·
CC(C)C[C@@H](CO)N1CCN(CCCc2ccccc2)CCC1=O,-2,-1,8,35*,-7,-1%,18%
Cc1cc(C(=O)N/N=C/c2cccc3ccccc23)c(C)o1,0,0,18,8,-6,·,·
Fc1ccc(N2CCN(Cc3cccn3-c3nnc(N4CCN(C5CCCCC5)CC4)s3)CC2)cc1,·,-3,8,·,·,·,·
O=C(NNC1CCN(Cc2ccccc2)CC1)c1ccccc1,-2,·,·,·,-28,·,·
CSCCC(NC(=O)c1ccccc1)C(=O)NCCCSc1ccccc1 (stereo not drawn),-2,0,17,-15,-4,-4%,-6%
CN1CCc2c(sc(/N=C/c3c[nH]c4ccccc34)c2C#N)C1,7,49*,-26,-6,-20,12%,-4%
CCOC(=O)/C(=C\C=C1/Sc2ccccc2N1CC)C(C)=O,4,·,·,·,-8,·,·
O=C(CN1CCN(c2ccccn2)CC1)Nc1ccccc1F,9,73*,-15,57*,6,29%,28%
Cc1ccccc1NC(=O)CN1CCc2ccccc2C1,?,68*,-24,40*,-12,?,?
Cc1cccc(CC(=O)Nc2cccnc2)c1,0,30,1,2,-19,-11%,2%
O=S(=O)(Cc1ccccc1)N1CCN(c2ncccn2)CC1,-4,0,-5,-22,-3,·,·
O=C(NCc1ccncc1)c1cccc(S(=O)(=O)Nc2ccc(F)cc2)c1,9,0,-1,24,-6,10%,2%
COc1cccc(N2CC(=O)N(NC(=O)CSc3nc(C)cc(C)c3C#N)CC2=O)c1,-4,43*,-12,19,-2,-12%,-3%
O=C(Nc1nnc(S(=O)(=O)N2CCCc3ccccc32)s1)c1ccccc1Br,·,0,3,·,·,·,·
COc1ccc(CCNC(=O)Cc2c(C)c3cc4c(C)coc4cc3oc2=O)cc1OC,·,·,-2,·,·,·,·
CCCS(=O)(=O)NC(=O)C1(C)CCN(C(=O)c2ccnc(Cl)c2)C1 (stereo not drawn),-5,·,·,·,-6,·,·
COc1ccccc1N1CCN(CC(=O)Nc2c(C)n[nH]c2C)CC1,-2,67*,-21,53*,-21,-10%,7%
O=C(CC(=O)NCc1ccc(Cl)cc1)NCc1ccc(Cl)cc1,6,1,-16,7,-2,·,·
Cn1c(=O)cc(OCC(=O)NCCCN2CCN(c3ccccc3F)CC2)c2ccccc21,45*,86*,-19,78*,?,-6%,?
O=C(O)C1CCCCC1C(=O)N1CC=C(c2ccccc2)CC1 (stereo not drawn),?,34*,-12,-1,-16,-13%,6%
COc1cccc(NC(=O)Cn2cc(C(=O)c3ccco3)c3ccccc32)c1,·,-1,-9,·,·,·,·
COc1ccc(N(CC(=O)Nc2cccnc2)S(=O)(=O)c2ccc(C)cc2)cc1Cl,-1,5,·,4,-20,·,·
O=C(CN1CCc2[nH]c3ccccc3c2C1)N1CCCCC1,-2,1,-12,23,-29,·,·
O=C(Nc1cccc(Cl)c1)c1nc[nH]c1C(=O)NCc1ccccc1,-4,1,2,-1,-7,-5%,-2%
SMILES,D2 ag-1,D2 ag-2,D2 PAM-1,D2 antagonist,D2 PAM-2,D3 ag,D2 ag-3
CCOc1ccc(-c2cc(C(F)(F)F)c(C#N)c(SCC(=O)Nc3ccccc3)n2)cc1,·,5,-10,·,·,·,·
O=C(CNC(=O)c1ccc(Br)o1)NCC1CCCCC1,-3,0,-5,-11,-21,-5%,-6%
CC(=O)c1cccc(OCC(O)CN2CCN(C(=O)c3ccco3)CC2)c1 (stereo not drawn),?,·,·,·,2,18%,?
O=C(COC(=O)C1CCN(S(=O)(=O)c2ccccc2)CC1)NCCc1ccccc1,0,0,0,-24,1,-2%,0%
O=C(CCNS(=O)(=O)c1ccccc1C(F)(F)F)N1CCCCCCC1,-2,0,-3,3,-2,1%,-2%
COc1ccc(NC(=O)N2CCCC(c3ccccc3)C2)cc1 (stereo not drawn),9,·,·,·,-2,18%,21%
O=C(COc1ccccc1Cl)NNC(=O)Cn1[nH]c(=O)c2ccccc2c1=O,-3,0,9,0,-1,-5%,-7%
Cc1ccc(C)c(NC(=O)CCN2CCN(c3ccccc3F)CC2)c1,-5,47*,-16,67*,-16,?,9%
Cc1cccc(NC(=O)c2nc[nH]c2C(=O)NCc2ccccc2)c1,-4,0,-11,-7,-7,-5%,-4%
O=C(c1ccco1)N1CCN(C(=O)C2CCN(S(=O)(=O)c3cccs3)CC2)CC1,-5,1,-11,-1,-13,0%,1%
O=C(NC1(C(F)(F)F)NC(=O)N(c2ccccc2)C1=O)c1cccs1 (stereo not drawn),-5,0,-6,30,-12,9%,-4%
Cc1ccc(NC(=O)CN2CCC(NC(=O)c3cccc(F)c3)CC2)cc1C,0,0,-3,6,-37,·,·
CCc1cccc(NC(=O)c2cc3c(=O)[nH]c4ccccc4c3n2C)c1,·,0,18,·,·,·,·
NC(=O)c1nsc(C(=O)N(c2ccccc2)C(C(=O)NCc2ccc(F)cc2)c2ccco2)c1N (stereo not drawn),4,·,·,·,2,·,·
Cc1cccc(C2CN(C)CCc3c2cc(O)c(O)c3Cl)c1 (stereo not drawn),6,52*,-23,79*,-16,?,29%
Nc1nc(-c2ccccc2)c(-c2ccccc2)n1N,-6,2,-2,-11,-3,·,·
c1ccc(N2CCN(Cc3cn4ccccc4n3)CC2)cc1,2,70*,-18,37*,-16,-9%,7%
O=C(Nc1cccc(S(=O)(=O)N2CCCC2)c1)[C@H]1C[C@H](O)[C@@H](CO)O1,-4,·,·,·,-4,·,·
Cc1c(C(=O)N2CCN(c3ccccc3)CC2)oc2c(Cl)cccc12,1,-1,7,13,-10,-6%,-3%
Cc1ccccc1C(=O)Nc1nnc(SC(C)C)s1,1,18,-3,29,-29,-3%,-1%
COCc1cc(=O)n2c([nH]c3ccccc32)c1C#N,1,0,10,37*,-1,22%,6%
O=C1N[C@H](Cc2ccccc2)COC(=O)[C@H](Cc2ccc(F)cc2)CC/C=C/C[C@@H]1CC(=O)N(CCO)Cc1ccccc1,-7,·,·,·,-2,·,·
